14 molecules from article PMC12136788 can be followed below.

Sequences and labels used below:
B1: chr1:58468927:58468928:-_ENSMUSG00000026034_ENSMUST00000148330|mus_mus|mus_mus_mus_hu_False|58_78 (ssRNA)
RNA: GGGAGUUCUACAGUCCGACGAUCAAUUACUGAAAAAGAUGUUCAUUACCUUAGCUAGGCCAUGUAUGAACCAAAUUAUCUAAAAAAAAUAAACAUGGCAAUAUAAAAAUGUUAAGAAUUUACAAAGCUGUACAAAAUAACUUACAACAGAGGAUUGAGCAUCA
B2: chr1:66485654:66485655:+_ENSMUSG00000015222_ENSMUST00000024639|mus_mus|motif|central (ssRNA)
RNA: GGGAGUUCUACAGUCCGACGAUCAAUUUUUUAUAUAAAAUUGUAACAAUUACUACAGUUGGGGGAUGAAAUUAUUUCUCGGUGGUUUGUAAAGAAUGAAUAUGACACCUGCUCAGAGCCCACUCCUGCCAAGAGCUCAUGCCUCAACAGAGGAUUGAGCAUCA
B3: chr14:62214197:62214198:+_ENSG00000100644_ENST00000337138|hu_hu|FALSE|FALSE (ssRNA)
RNA: GGGAGUUCUACAGUCCGACGAUCAGCAUUAUUAUUUAUGUAAAAUGUGAAAAAAAAGGUGUAAAAAUUUUUCAACUGCCUAUGAUCAUGAUGAAAGGUUACUGCCUUCUUACAAAAAUUAUAUUGGCAUCUUCUUAAAAAUAACAACAGAGGAUUGAGCAUCA
B4: chr10:117127018:117127019:-_ENSMUSG00000020184_ENSMUST00000020408|mus_hu|FALSE|FALSE (ssRNA)
RNA: GGGAGUUCUACAGUCCGACGAUCAACAGAGCAAGACUCGGUCUCAAAAAAAAUAAUAAGUUACAUUUAAAUGUCAUAUACAUAUUUAAGAAAAAAAAAAACCAAGUACUUCUCAUUUAAGACAGAGUAGAAAUUAUUUAAAAUCAACAGAGGAUUGAGCAUCA
B5: chrX:17854524:17854525:+_ENSMUSG00000037369_ENSMUST00000044484|mus_hu|motif|central (ssRNA)
RNA: GGGAGUUCUACAGUCCGACGAUCUCGUGAAUUACUCUCAUUAGUGACAAAAAGCAGAUCAAAAACCUCCACUUCACAAAUGCGGCAGUAAUGAGCUGGUUCUUCUUUUGUCCGCCCAUGCCAUAUAAUCUCUUUUCCUGCAGCCAACAGAGGAUUGAGCAUCA
B6: chr14:48151594:48151595:+_ENSMUSG00000037536_ENSMUST00000168833|mus_mus|FALSE|FALSE (ssRNA)
RNA: GGGAGUUCUACAGUCCGACGAUCAUUGAAGUUUUUUUAAAAAAUUUUUAACCAGACAAAAGGAUGCACAACAUUUUAAUCUAUUAUAUGAUAUUGUCUUAUUCUGUGGUGAUUAUGUUUAGUCAGCUGUUCAUAAUAUACAAUCAACAGAGGAUUGAGCAUCA
B7: chr1:66485654:66485655:+_ENSMUSG00000015222_ENSMUST00000024639|mus_mus|FALSE|FALSE (ssRNA)
RNA: B2 RNA with G80U, G81A
B8: chr1:58468927:58468928:-_ENSMUSG00000026034_ENSMUST00000148330|mus_mus|mus_mus_mus_hu_False|18_78 (ssRNA)
RNA: B1 RNA with U78C, U80C, A84C, U118A, U119A, C122A, A123C, A124U, A125U, G126A
B9: 30669026_30669146_122_CDS_ENSG00000108666_ENST00000577809|human|control|control (ssRNA)
RNA: GGGAGUUCUACAGUCCGACGAUCGCGAUAGCUGUAAAGACAGUAGUGGCUGCUGGACGGCGGCUCGAGUCUCCGCUCCUCGGCUGAGCCUCCCUCUUCGCUGCUCUCUAGUUCCUUUUCAUCUCCAUCCAUCGACUCCUGCAACAACAGAGGAUUGAGCAUCA
B10: 23382874_23385586_565_CDS_ENSMUSG00000026158_ENSMUST00000027343|mouse|control|control (ssRNA)
RNA: GGGAGUUCUACAGUCCGACGAUCUUCUCUCAGGGGGAAAAGCCAUUGGAUGUACGUGUGGUUGUGCUCCAGCUUCUCGUAGUCCCCUUUCCACUUAUUUAGAACCUCUUCAAUGUAAACACCAUCCGGCUUAAAUGGAAUUUUCAACAGAGGAUUGAGCAUCA
B11: chr1:39494447:39494448:+_ENSG00000168653_ENST00000372967|hu_mus|hu_hu_hu_mus_False|58_68 (ssRNA)
RNA: GGGAGUUCUACAGUCCGACGAUCGCACCGAGCGGCGUUCUUAUAGGGCUGUUCUGCGCUUAGGAACGUCAACCAUCGAUCUAUGUUGAUGCCCAGCUUUUUCUGUAUGUCAAGGAAAGGCAUGGCUCUGCAGUGCCCUUGUCACAACAGAGGAUUGAGCAUCA
B12: chr3:179287964:179287965:+_ENSG00000136518_ENST00000429709|hu_hu|hu_hu_hu_mus_True|38_38 (ssRNA)
RNA: GGGAGUUCUACAGUCCGACGAUCCUUGAGUGGUGAGAUGGCCUCCAUGUUCUCCCUGGGCACGCGGAGGGCAUUGGUGUCUAUGUAGUAGGUGGGCCCGCCUUGUUUGCCUUUGUCACCAUCAAUCUCCAUCAUUGUACUUCCCAACAGAGGAUUGAGCAUCA
B13: chr1:58468927:58468928:-_ENSMUSG00000026034_ENSMUST00000148330|mus_mus|mus_mus_mus_hu_False|18_88 (ssRNA)
RNA: GGGAGUUCUACAGUCCGACGAUCAAUUACUGAAAAAGAUGUUCAUUUAUUUGGUUUUGUACUUAAUGAACCAAAUUACCCAAACAAAAUAAACAUGGCAAUAUAAAAAUGUUAAGAAAAUAACUUACUGUACAAAAUAACUUACAACAGAGGAUUGAGCAUCA
B14: chr1:58468927:58468928:-_ENSMUSG00000026034_ENSMUST00000148330|mus_hu|FALSE|FALSE (ssRNA)
RNA: B1 RNA with G57U, C59U, C60A, A61C, G63U, U64A, U78C, U80C, A84C

Substitutions are numbered along the chain they refer to. Whole data set: some 24,000 sequences, median “enrichment r” near 0.99, cut for the highest 2% near 3.7. The sample as a whole holds a higher share of the highest values than the screen did.

The target in the assay is T1, UNK ZnF1-3 (human, UniProt Q9C0B0 31-174).
T1 sequence: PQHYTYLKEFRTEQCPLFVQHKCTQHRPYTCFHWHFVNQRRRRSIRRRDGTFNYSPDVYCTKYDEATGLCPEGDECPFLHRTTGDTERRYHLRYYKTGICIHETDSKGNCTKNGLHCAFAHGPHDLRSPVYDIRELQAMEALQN
Briefly: nsRBNS (natural sequence RNA bind-n-seq); RBNS binding buffer (assumed for nsRBNS): 25 mM Tris pH 7.5, 150 mM KCl, 3 mM MgCl2, 0.01% Triton X-100, 500 ug/ml BSA, 20 U/ml SUPERase-In, 4 C; UNK is unkempt and MSI1 is Musashi-1; names of the RNAs are library labels; protein concentration not given here; high values mean tight binding.
For the molecule B1, the binding signal was determined as 3.96 enrichment R.

On to B2, for which the binding signal turned out to be 4.27 enrichment R. As for B3, the figure is 29 enrichment R. Regarding B4, the binding signal is 18 enrichment R. On to B5, for which the binding signal turned out to be 0.845 enrichment R. In turn, B6 displayed a binding signal of 3.47 enrichment R. The molecule B7 showed a binding signal of 2.92 enrichment R.

The molecule B8 yielded a binding signal of 1.35 enrichment R.

Turning to B9, the binding signal was 0.51 enrichment R. Under B10 stands 0.65 enrichment R. B11 gave a binding signal of 0.515 enrichment R.

On to B12, for which the binding signal was 0.571 enrichment R. As to B13, the binding signal was 6.29 enrichment R.

B14 showed a binding signal of 1.24 enrichment R.
